Shown are actives, neighbours in structure and some others; about 4% of the full set was active somewhere.
Peg3 prom inh – Peg3 promoter-driven luciferase inhibitors, primary screen, cell-based, HeLa, luciferase luminescence | HeLa PEG-Prom luciferase reporter, overnight | 360,000 compounds, 1.7% hits | inhibition, % at 20 µM;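 active = inhibition of at least 50% at 20 µM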
TROY signal inh – inhibitors of TROY-driven NF-kB signaling, primary screen, Q293 LMP1-TROYcd cells, NF-kB luciferase, uHTS; Q293 LMP1-TROYcd NF-kB luciferase reporter, 4 h; 360,000 compounds, 0.98% hits; inhibition, % at 10 µM;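 active = compounds whose plate-normalised and pattern-corrected inhibition of the luciferase reporter signal at the single screening dose is 50% or more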
HIF-2a inh – HIF-2a reporter inhibitors, primary screen, luminescence, 786-0 RCC cells. 786-0 RCC cells HIF-2a reporter, luciferase luminescence, overnight. inhibition, % at 18.8 µM. 360,000 compounds, 0.72% hits;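 active = inhibition of the luminescence signal of 40% or more relative to plate controls, in a single-dose primary screen at 18.75 µM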
KKLEB cytotox – cytotoxicity in KKLEB CF airway cells, primary screen, cytotoxicity control for CF NF-kB inhibitor project, cell-based, uHTS, fluorescence assay plates. KKLEB CF airway cells viability, ATPlite luminescence, overnight; stronger effect = lower value; cells stimulated with P. aeruginosa culture filtrate. activity change (cytotoxicity), % at 5 µM. 360,000 compounds, 0.36% hits;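 active = corrected activity change at or below -50% at 5 µM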
TWEAK Fn14 block – inhibitors of TWEAK-Fn14 signaling, primary screen, luciferase reporter cells, uHTS; AID 1159606, 2016; 360,000 compounds, 2% hits; TWEAK-stimulated Fn14 reporter cells, luciferase luminescence, 8 h; inhibition, % at 10 µM; in the data active = inhibition above about 50%
CF NFkB inh – inhibitors of PAF-induced NF-kB signaling, primary screen, cell-based, GFP fluorescence, uHTS; KKLEB NF-kB-GFP reporter, GFP fluorescence overnight; inhibition, % at 5 µM; 360,000 compounds, 0.86% hits;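 active = at least 50% inhibition at 5 µM, scaled per plate between neutral and stimulator controls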;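 also: PAF is a Pseudomonas aeruginosa culture filtrate used as stimulus; plate controls were PAF-stimulated DMSO wells for no effect and unstimulated DMSO wells for full effect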
* marks the source's active call; other numbers are inactive results; . = no result given.

SMILES | Peg3 prom inh | TROY signal inh | HIF-2a inh | KKLEB cytotox | TWEAK Fn14 block | CF NFkB inh
COc1ccc(N=C2NN=C(c3c(C)[nH]c4ccccc34)CS2)cc1 | 22 | 2 | -12 | -6 | 10 | -2
O=C(CCCOc1ccccc1)N1CCCCC1 | 17 | 58* | 20 | 6 | 86* | 4
CCCCN(C(=O)c1ccc(S(=O)(=O)N(C)c2ccccc2)cc1)c1c(N)n(CCC)c(=O)[nH]c1=O | -16 | 2 | 6 | 4 | 7 | 14
COc1cccc(C(=O)O/N=C(\N)c2ccccn2)c1OC | 48 | 5 | -90 | -3 | 81* | -10
Cc1ccc(C(C)NC(=O)CSc2ccc(S(=O)(=O)N3CCOCC3)cn2)cc1C (stereo not drawn) | 9 | 4 | 12 | 12 | -1 | 4
O=C(CC[C@H]1O[C@@H](n2cnc3c(NC(=O)c4ccccc4)ncnc32)[C@H](O)[C@@H]1O)NCC1CCCCC1 | -3 | 4 | 11 | -2 | -17 | -19
CN(C)CCCNC(=O)CC1C[C@H](C(=O)N2CCCCC2)[C@@]2(CCc3ccccc3)c3[nH]c4ccccc4c3CCN2C1=O (stereo partly drawn) | 93* | 22 | -13 | 4 | -10 | 10
Cc1ccc(C(C(=O)NCc2ccco2)N(C(=O)CNC(=O)c2cccs2)c2ccc(C)cc2)cc1 (stereo not drawn) | 9 | 11 | 5 | 1 | 14 | -5
Cn1c(=O)[nH]c(=O)c2[nH]c(CN3CCN(Cc4ccccc4)CC3)nc21 | 10 | -1 | 12 | 8 | 0 | 5
Cc1ccccc1OCC(=O)N/N=C/c1cccc(Oc2ccc([N+](=O)[O-])cc2[N+](=O)[O-])c1 | 13 | 30 | 9 | 1 | 63* | -30
O=C(C1CCCCC1)N1CCC2CC1c1cc(Cl)ccc12 (stereo not drawn) | 4 | 9 | 13 | -2 | 10 | -3
O=S(=O)(NCC(Nc1ccc(Cl)cc1)c1ccccc1)c1ccc(Cl)cc1 (stereo not drawn) | 39 | 51* | 23 | -2 | 69* | 13
COc1ccc2nnc(-c3ccc(C(F)(F)F)cc3)n2n1 | 25 | -12 | 21 | -16 | 61* | 2
O=CNc1cc(-c2ccc(C(=O)NC3CC3)cc2)cn2c(-c3ccc(F)cc3)cnc12 | 42 | 14 | -79 | -20 | 6 | 16
COc1ccc(/C=C/C(=O)c2cc(F)ccc2OC(=O)c2ccc(OC)c(OC)c2)cc1OC | 23 | -12 | 2 | -5 | 43 | 5
COc1ccc(CCNC(=O)CCN2C(=O)c3cccc4cccc(c34)C2=O)cc1OC | -3 | 19 | -9 | 7 | -10 | -14
CCc1ccc(C(=O)CN(C#N)c2nc(C)cc(C)n2)cc1 | 18 | 7 | -109 | -6 | 62* | 17
O=c1ccn([C@@H]2O[C@H](CNCc3cccn3-c3nccs3)[C@@H](O)[C@H]2O)c(=O)[nH]1 | 6 | 4 | 5 | 6 | 9 | -13
CCC(C(=O)NCCCN1CC(C)CC(C)C1)n1ncn2c(cc3occc32)c1=O (stereo not drawn) | -33 | -1 | 4 | 4 | -17 | -8
COCCn1c(SCC(=O)N2CCC(C)CC2)nc2ccccc2c1=O | 6 | -7 | -11 | -5 | -6 | 0
CCOc1ccc(NC(=O)Cn2cncc2-c2ccc([N+](=O)[O-])cc2)cc1 | 81* | -15 | 7 | -45 | 0 | -3
COC(=O)C1=C(C)N(CCCC(=O)O)C(=O)NC1c1ccc(C#N)cc1 (stereo not drawn) | -7 | 20 | 8 | -7 | 4 | 5
COc1cccc(-c2cc(C(=O)Nc3ccncc3)c3ccccc3n2)c1 | 5 | 4 | -2 | 7 | 89* | -35
Cc1cc2occ(CC(=O)N(C)CC(=O)Nc3cccc(F)c3)c2cc1C | 21 | -12 | 9 | 2 | -20 | 16
COc1cc(/C=C(/C#N)C(=O)Nc2ccc(C)cc2)ccc1Oc1nc(Cl)ncc1F | 51* | 25 | 13 | -20 | -15 | 14
SMILES | Peg3 prom inh | TROY signal inh | HIF-2a inh | KKLEB cytotox | TWEAK Fn14 block | CF NFkB inh
COc1ccc(CCNc2nc(C)nc3c2oc2ccccc23)cc1OC | 43 | 53* | 16 | -8 | 46 | 8
COc1ccc(-c2ccc3c(c2)S(=O)(=O)c2cccc(C(=O)NCCOc4ccccc4Cl)c2C3=O)cc1OC | 87* | 54* | -15 | -22 | 7 | 0
COC(=O)C1=C(C)N(Cc2ccccc2)C(=NCc2ccccc2)N[C@H]1c1cccc(C(F)(F)F)c1 | 99* | 17 | 9 | -38 | -7 | 28
Cc1ccc(NC(=S)NCC(C)CSc2ccc(Cl)cc2)cc1 (stereo not drawn) | 3 | 11 | 2 | 9 | 2 | -3
CCC[C@@H](CN[C@@H](CNC)[C@H](C)CC)NCC1CCC(C(C)(C)C)CC1 (stereo partly drawn) | 102* | 1 | -3 | -30 | -47 | 9
CCOC(=O)C1CCN(C(=O)/C=C/c2ccccc2OC)CC1 | -13 | -9 | 16 | 4 | 59* | 0
O=C(c1ccc2c(Cl)c3c(nc2c1)CCCC3)N1CCN(c2ccc(F)cc2)CC1 | 35 | -2 | 7 | -14 | -23 | 29
c1ccc(-c2noc(-c3ccc4ccccc4c3)n2)cc1 | -45 | 69* | -85 | -11 | 81* | -30
CC(=O)Nc1cc2c(cc1Cl)-c1ccccc1C2O (stereo not drawn) | -15 | -16 | -48 | -6 | 21 | -3
O=C(c1cncc(Br)c1)N1CCN(S(=O)(=O)c2ccc(Cl)cc2)CC1 | -1 | 0 | 15 | 4 | 17 | 2
Cc1ccc(S(=O)(=O)CC(=O)Nc2ccccn2)cc1 | 1 | -12 | 4 | -5 | 3 | -6
O=C(Nc1nccs1)C(c1ccccc1)N1CCCC1 (stereo not drawn) | -2 | 7 | 13 | 9 | 86* | -15
O=C(NCc1ccc(F)cc1)c1cc(C2CCCN(C(=O)c3ccccn3)C2)on1 (stereo not drawn) | -2 | -4 | 9 | -2 | -18 | -6
O=c1ccc(=O)n(-c2ccccc2)[nH]1 | 18 | -10 | 9 | -8 | -32 | -1
CCN1C(=O)[C@H]2[C@@H](c3ccc(Cl)cc3)N3C(=O)CN(CCOC)C(=O)[C@@]3(Cc3ccccc3)[C@H]2C1=O | -3 | -3 | 17 | 1 | 2 | 6
NC(=O)N=Nc1c2[nH]c3ccccc3nc-2c2ccccc12 | 72* | -75 | 23 | 6 | 2 | -156
O=C1CC(c2ccc3c(c2)OCO3)Sc2nc3ccccc3n21 (stereo not drawn) | -23 | 84* | -36 | -27 | 89* | 9
O=[N+]([O-])c1ccc(C=Nc2ccc(Cl)c([N+](=O)[O-])c2)s1 | 81* | -1 | -3 | -8 | 4 | 25
Cc1c(C#N)c(NC(=O)CCl)n(Cc2ccccc2)c1C | 53* | 25 | 20 | -16 | 19 | 17
CSC(=S)NN=C(C)c1cccc(C)n1 | 35 | 16 | -15 | -10 | 91* | 76*
O=S(=O)(Nc1ccc(-c2ccc3nncn3n2)cc1)c1ccccc1F | 51* | -2 | 14 | -6 | -20 | -14
COc1ccc2cc3c(N)nn(C(=O)c4cccc([N+](=O)[O-])c4)c3nc2c1 | -11 | 10 | 12 | -12 | 47 | 47

Screening results deposited in PubChem by Sanford-Burnham Center for Chemical Genomics.
